# Laboratory results from paper PMC5540273 (PLoS ONE, 2017).
# Columns and labels:
# Settings in all cases: concentration: 1 μM, replicates: in singlicate; n = 1
# WNK4 = system: WNK4
# YANK1 = system: T1, YANK1
# T1 construct: gene STK32A
# YANK2 = system: T2, YANK2
# T2 construct: gene STK32B
# YANK3 = system: T3, YANK3
# T3 construct: gene STK32C
# YES = system: T4, YES
# T4 construct: gene YES1
# YSK1 = system: T5, YSK1
# T5 construct: gene STK25
# YSK4 = system: T6, YSK4
# T6 construct: gene MAP3K19
# ZAK = system: ZAK
# ZAP70 = system: ZAP70
# p38-alpha = system: T7, p38-alpha
# T7 construct: gene MAPK14
# 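Note: KINOMEscan kinase panel screen.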
SMILES,%Inh (WNK4) [%],%Inh (YANK1) [%],%Inh (YANK2) [%],%Inh (YANK3) [%],%Inh (YES) [%],%Inh (YSK1) [%],%Inh (YSK4) [%],%Inh (ZAK) [%],%Inh (ZAP70) [%],%Inh (p38-alpha) [%]
Fc1cccc(COc2ccc(Nc3ncnc4sc(-c5ccc[nH]5)cc34)cc2Cl)c1 [GW707818],6,13,34,0,1,0,8,0,6,44
CC(C)(C)OC(=O)NC1CCCN(c2cc(-c3ccc4c(N)n[nH]c4c3)nc(N)n2)C1 (centres unmarked) [GSK2286096],12,10,0,0,1,2,20,0,0,0
Cl.Cl.c1ccc(-c2cc3ccncc3cc2OC2CCNCC2)cc1 [GSK1122999],28,20,0,0,15,8,64,0,0,4
Cl.c1ccc(Cn2ccc3cc(Nc4ncnc5ccccc45)ccc32)cc1 [GW275568],6,18,0,0,15,7,4,6,1,2
Fc1cccc(COc2ccc(Nc3ncnc4cc[nH]c34)cc2Cl)c1,28,26,0,9,20,0,18,0,0,0
COC(=O)c1cccc(NC(=O)NCCNc2ccnc(Nc3ccc(F)cc3)n2)c1 [GSK1379883],36,0,20,0,14,14,8,0,0,3
Fc1ccc(Nc2nccc(-c3c(-c4ccc(Cl)cc4)nn4ncccc34)n2)cc1F [GW829058],28,0,4,30,0,0,47,18,13,26
CC(=O)Nc1n[nH]c2ncc(-c3ccccc3)cc12 [SB-548492],30,0,0,0,0,0,31,31,0,4
CC(C)N1CCC(n2cnc(-c3ccc(F)cc3)c2-c2ccnc(N)n2)CC1 [SB-223132],0,0,16,0,0,0,0,8,5,96.8
FC(F)(F)c1ccc(-c2nn3ncccc3c2-c2ccnc(Nc3cccc(C(F)(F)F)c3)n2)cc1 [GW828205],0,0,0,0,0,0,0,0,42,0
Cc1ccc(O)cc1Nc1cc(C(F)(F)F)nc2ccc(-c3ccncc3)cc12 [GW630823],0,0,0,0,23,0,0,10,0,8
CS(=O)(=O)CCNCc1ccc(-c2ccc3ncnc(Nc4ccc(OCc5ccccc5)c(Cl)c4)c3c2)o1.Cl [GW574783],22,0,24,8,1,0,2,0,0,0
Nc1nc(-c2ccc3c(N)n[nH]c3c2)cc(N2CCCCC2)n1 [GSK2228768],0,0,0,0,0,1,0,0,0,0
NC(=O)c1sc(-n2cnc3ccccc32)cc1OCc1ccccc1F [GSK1024306],0,0,0,0,0,0,2,0,0,93.4
FC(F)(F)c1cc(Nc2nccc(-c3c(-c4ccc(Cl)cc4)nn4ncccc34)n2)ccc1Cl [GW829351],0,0,0,4,0,0,0,0,0,43
Nc1nc(-c2ccc3c(N)n[nH]c3c2)cc(N2CCC[C@@H](C(=O)Nc3ccccc3)C2)n1.O=C(O)C(F)(F)F.O=C(O)C(F)(F)F [GSK2288359],0,4,0,0,0,5,9,3,0,0
N#Cc1ccc(Oc2ccc(Nc3ncnc4cc[nH]c34)cc2Cl)cc1,19,19,22,0,0,0,20,18,0,19
